From PubChem BioAssay (NCATS)
Results filed as inconclusive are left out. A call without a number means that no potency is given here. Activity calls are given as the source filed them. Unless noted, calls come from the whole dose curve; as a rule, active = well fitted curve in the direction sought with a large enough effect; inconclusive = small, poorly fitted or top-dose-only effect, or another doubt; inactive = no such curve, though single readings can be large; an effect the other way counts as inactive or inconclusive.

Assays:
[1] = Cytotoxicity counterscreen for NFkB agonists and antagonists (AID 624476); note: potency is the fitted concentration of half-maximal effect
[2] = qHTS Assay for Identification of Small Molecule Antagonists for NFkB Signaling Pathway. (AID 624479; calls by dose curve;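 note: pathway stimulated with TNF alpha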; note: potency is the fitted concentration of half-maximal effect)
[3] = Cell Proliferation Assay against the TMD8 Cell Line (AID 651645); conditions: TMD8 DLBCL cell line proliferation/viability; at 46.1 µM (top of the series) unless noted;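 note: cells exposed to compound for 48 h before reading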
Method in brief: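 TMD8 ABC DLBCL cells, 500 per well in phenol red-free RPMI with 5% FBS, were treated with compound by pin transfer and incubated 48 hours at 37C, 5% CO2. Viability was read by CellTiter-Glo luminescence, normalised to DMSO (100%) and 9.2 uM bortezomib (0%).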

[4] = Cell Proliferation Assay against the HBL1 Cell Line (AID 651646); conditions: HBL1 DLBCL cells; at 46.1 µM (top of the series) unless noted;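 note: cells exposed to compound for 48 h before reading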
Method in brief: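 Luminescent ATP read-out (CellTiter-Glo) after 48 h compound exposure of HBL1 cells at 37 °C; percent activity was scaled between DMSO as 100% and 9.2 uM bortezomib (final) as 0%.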

[5] = qHTS Assay for Identification of Small Molecule Agonists for NFkB Signaling Pathway. (AID 624478);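 note: compounds tested together with TNF alpha at its EC50 of 10 pM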
Method in brief: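 Cells carrying an NFkB response element-driven beta-lactamase gene are co-treated with compound and 10 pM TNF alpha for 5 h, and reporter activity is then read as 460 and 530 nm fluorescence.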

[6] = Cell Proliferation Assay against the TMD8 Cell Line (Caspase readout at 16 hrs) (AID 651712); note: potency is the fitted concentration of half-maximal effect
Method in brief: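 Apoptotic response of TMD8 cells was judged from caspase 3/7 activation following a 16 hour compound incubation at 37 °C. Luminescent signal was converted to percent activity, with DMSO set as 0% and 9.2 uM final bortezomib as 100%.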

[7] = Cell Proliferation Assay against the TMD8 Cell Line (Caspase readout at 8 hrs) (AID 651713)
Method in brief: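 Percent activity derived from Caspase-Glo signal, DMSO set to 0% and bortezomib (9.2 uM final) to 100%. TMD8 cells were exposed to compound for 8 h in RPMI with 5% FBS.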

[8] = qHTS assay for small molecule agonists of the antioxidant response element (ARE) signaling pathway (AID 651741; active = well fitted activation curve with a large enough effect in the signal ratio; the % refers to the signal ratio; note: potency is the fitted concentration of half-maximal effect)
Method in brief: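 Seeding 2,000 ARE-bla HepG2 cells per well preceded a 5 h incubation at 37 C/5% CO2 and a 16 h compound exposure at 37 C. Beta-lactamase reporter activity was then quantified by fluorescence after 2 h with LiveBLAzer B/G FRET substrate.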

SMILES	Potency [1]	Potency [2]	viability (% of control) [3]	viability, percent of control [4]	outcome [5]	Potency [6]	Potency [7]	Potency [8]
Cc1c(CN2CCN(C(=O)C(C)C)CC2)sc2c(N3CCOCC3)nc(-c3cnc(N)nc3)nc12	0.148 µM (active)	inactive	3.51%	45.6%	–	–	–	–
C[C@]1(c2nc3c(C(N)=O)cccc3[nH]2)CCCN1	inactive	–	57.1%	89.5%	inactive	inactive	inactive	–
CC(C)c1onc(-c2c(Cl)cccc2Cl)c1COc1ccc(/C=C/c2cccc(C(=O)O)c2)c(Cl)c1	11.8 µM (active)	21.1 µM (active)	89.6%	75.2%	–	–	inactive	–
Cc1cccc(-c2nn(C(=S)Nc3ccccc3)cc2-c2ccnc3ccccc23)n1	inactive	–	60.3%	94.2%	inactive	–	inactive	–
N#Cc1ccc(C(c2ccc(C#N)cc2)n2cncn2)cc1	inactive	inactive	71.5%	110%	–	inactive	inactive	–
Clc1ccc(Nc2nnc(Cc3ccncc3)c3ccccc23)cc1	inactive	inactive	90.1%	66.3%	–	–	inactive	–
COc1ccc2c3n(c(=NC(=O)c4cccnc4)nc2c1OC)CCN3	1.87 µM (active)	inactive	22.1%	39.3%	–	inactive	inactive	–
CCCn1c(=O)c2[nH]c(C34CC5CC3C[C@@H](C5)C4)nc2n(CCC)c1=O	inactive	–	30.5%	60.2%	inactive	18.7 µM (active)	inactive	–
COc1ccc2nc(S(=O)Cc3ncc(C)c(OC)c3C)[nH]c2c1 (stereo not drawn)	inactive	inactive	52.2%	89.4%	–	inactive	inactive	27.3 µM (active)
CCN(CC)CCCC(C)Nc1nc(C)cc(Nc2ccc3nc(C)cc(N)c3c2)n1 (stereo not drawn)	inactive	inactive	65.5%	67.9%	–	inactive	inactive	–
Cc1csc(NC(=O)c2sc3nc4c(c(C(F)(F)F)c3c2N)CCC4)n1	inactive	inactive	64.8%	60.9%	–	inactive	inactive	–
Cc1cc(-c2nnc3n2CCCCC3)c(C)n1-c1ccc(F)cc1	inactive	inactive	6.21%	4.79%	–	–	inactive	–
COc1ccc(-c2c(-c3ccc(O)cc3O)n[nH]c2C)cc1	inactive	–	86.4%	72.3%	inactive	–	inactive	–
CC[C@@H](C)[C@H](NC(=O)[C@H](CC1CCCCC1)NC(=O)c1ccno1)C(=O)N1CCC2(CCc3ccccc32)CC1	inactive	inactive	62.6%	65.5%	–	inactive	inactive	–
